For one sequence, binding signal results are on record in article PMC7862700, “An all-to-all approach to the identification of sequence-specific readers for epigenetic DNA modifications on cytosine”.

Test in all cases: DAPPL (digital affinity profiling via proximity ligation, sequencing); 10 mM Tris-HCl pH 7.5, 50 mM NaCl, 1 mM DTT, 4% glycerol, room temperature, 30 min; GST-TFs on glutathione beads, 16-mer random dsDNA library, 0.1% formaldehyde crosslink after washing; high values mean tight binding
One test has as its target T1, FLI1 (Homo sapiens, UniProt Q01543 1-452).
T1 sequence: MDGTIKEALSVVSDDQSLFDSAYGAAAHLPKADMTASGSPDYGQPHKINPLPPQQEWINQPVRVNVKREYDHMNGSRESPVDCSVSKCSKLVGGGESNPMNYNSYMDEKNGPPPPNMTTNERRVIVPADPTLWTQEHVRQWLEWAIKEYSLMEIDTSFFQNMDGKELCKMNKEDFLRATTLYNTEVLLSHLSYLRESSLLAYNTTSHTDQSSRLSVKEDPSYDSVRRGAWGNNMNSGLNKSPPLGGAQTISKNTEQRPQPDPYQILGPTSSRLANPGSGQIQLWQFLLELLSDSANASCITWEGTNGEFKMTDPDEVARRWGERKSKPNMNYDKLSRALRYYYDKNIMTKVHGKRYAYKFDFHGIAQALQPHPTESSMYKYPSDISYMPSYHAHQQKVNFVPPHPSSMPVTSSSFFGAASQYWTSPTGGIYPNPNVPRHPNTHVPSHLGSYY
The following applies: protein: recombinant; tags: N-terminal GST; dsDNA, one strand shown. Summed up: (§1)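 In yeast, human transcription factors were expressed with a GST fusion, then pulled down on glutathione beads and given DNA barcodes. Pooled with a tag-only sample, they were exposed to 200 nmole of a 16-mer random double-stranded DNA library (Tris/NaCl/DTT/glycerol buffer, room temperature, 30 min), washed, crosslinked with 0.1% formaldehyde, proximity-ligated using BsaI/T4 ligase for 1 h at 37 °C, PCR-amplified and read on an Illumina NextSeq500. Each hexamer's frequency of reads for a factor, divided by the matching frequency for the tag-only sample, gives the binding signal.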

Another test concerns the target T2, ELK1 (Homo sapiens, UniProt P19419 1-428).
T2 sequence: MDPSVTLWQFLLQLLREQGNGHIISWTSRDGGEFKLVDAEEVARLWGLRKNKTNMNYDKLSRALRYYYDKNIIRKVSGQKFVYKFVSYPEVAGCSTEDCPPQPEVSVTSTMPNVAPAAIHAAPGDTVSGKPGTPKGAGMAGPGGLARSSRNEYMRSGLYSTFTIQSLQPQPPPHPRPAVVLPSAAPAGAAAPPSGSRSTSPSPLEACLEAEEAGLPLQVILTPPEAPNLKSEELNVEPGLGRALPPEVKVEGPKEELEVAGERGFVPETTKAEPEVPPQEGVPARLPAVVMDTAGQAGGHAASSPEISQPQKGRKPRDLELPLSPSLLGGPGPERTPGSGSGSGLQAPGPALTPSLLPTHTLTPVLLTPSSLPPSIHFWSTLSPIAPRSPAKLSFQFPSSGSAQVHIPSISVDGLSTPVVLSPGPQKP
The following applies: protein: recombinant; tags: N-terminal GST; dsDNA, one strand shown. Summed up: as §1

For another test, the target named is T3, GABPA (Homo sapiens, UniProt Q06546 1-454).
T3 sequence: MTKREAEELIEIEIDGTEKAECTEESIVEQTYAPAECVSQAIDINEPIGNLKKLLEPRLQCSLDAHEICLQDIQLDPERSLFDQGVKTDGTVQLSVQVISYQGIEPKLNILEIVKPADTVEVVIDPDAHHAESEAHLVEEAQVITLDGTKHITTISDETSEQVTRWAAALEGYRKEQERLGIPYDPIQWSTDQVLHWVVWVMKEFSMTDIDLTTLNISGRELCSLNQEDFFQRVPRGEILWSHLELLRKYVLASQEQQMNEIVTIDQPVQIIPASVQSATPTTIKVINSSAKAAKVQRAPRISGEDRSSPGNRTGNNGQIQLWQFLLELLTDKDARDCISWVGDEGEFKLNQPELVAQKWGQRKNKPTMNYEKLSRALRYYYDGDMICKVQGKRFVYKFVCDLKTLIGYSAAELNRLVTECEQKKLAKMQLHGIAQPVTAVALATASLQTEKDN
Particulars: protein: recombinant; tags: N-terminal GST; dsDNA, one strand shown. The procedure, abridged:
as §1

For the next test, the target named is T4, ERG (Homo sapiens, UniProt P11308 1-479).
T4 sequence: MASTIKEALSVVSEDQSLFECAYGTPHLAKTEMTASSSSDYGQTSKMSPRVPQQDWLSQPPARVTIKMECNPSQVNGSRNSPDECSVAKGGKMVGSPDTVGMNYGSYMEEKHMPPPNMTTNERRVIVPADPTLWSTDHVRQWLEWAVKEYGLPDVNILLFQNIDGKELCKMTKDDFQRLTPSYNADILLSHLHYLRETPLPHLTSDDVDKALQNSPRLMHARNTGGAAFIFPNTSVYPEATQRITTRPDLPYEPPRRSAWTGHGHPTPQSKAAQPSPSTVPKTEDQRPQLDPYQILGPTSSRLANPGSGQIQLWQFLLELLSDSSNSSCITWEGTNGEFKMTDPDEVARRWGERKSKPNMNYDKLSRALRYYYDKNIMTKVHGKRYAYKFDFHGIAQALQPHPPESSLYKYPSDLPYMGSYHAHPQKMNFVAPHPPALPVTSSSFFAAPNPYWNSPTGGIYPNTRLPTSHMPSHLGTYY
Particulars: protein: recombinant; tags: N-terminal GST; dsDNA, one strand shown. Summed up: as §1

A further test addresses ELF1 (Homo sapiens, UniProt P32519 1-619). The following applies: protein: recombinant; tags: N-terminal GST; dsDNA, one strand shown. Summed up:
as §1

A further test deals with T5, EHF (Homo sapiens, UniProt Q9NZC4 1-300).
T5 sequence: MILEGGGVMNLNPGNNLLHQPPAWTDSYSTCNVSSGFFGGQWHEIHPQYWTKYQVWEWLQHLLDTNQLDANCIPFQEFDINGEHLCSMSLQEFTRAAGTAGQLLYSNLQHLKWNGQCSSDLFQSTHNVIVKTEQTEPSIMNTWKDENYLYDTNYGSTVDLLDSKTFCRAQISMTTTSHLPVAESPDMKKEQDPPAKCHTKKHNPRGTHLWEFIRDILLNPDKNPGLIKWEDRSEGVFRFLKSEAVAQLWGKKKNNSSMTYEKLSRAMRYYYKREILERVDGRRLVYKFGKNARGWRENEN
Particulars: protein: recombinant; tags: N-terminal GST; dsDNA, one strand shown. The procedure, abridged:
as §1

Another test addresses SPI1 (Homo sapiens, UniProt P17947 1-270). The following applies: protein: recombinant; tags: N-terminal GST; dsDNA, one strand shown. Summed up: as §1
In a further test the target is SPIB (Homo sapiens, UniProt Q01892 1-262). Particulars: protein: recombinant; tags: N-terminal GST; dsDNA, one strand shown. Summed up:
as §1

Another test addresses T6, ELK3 (Homo sapiens, UniProt P41970 1-407).
T6 sequence: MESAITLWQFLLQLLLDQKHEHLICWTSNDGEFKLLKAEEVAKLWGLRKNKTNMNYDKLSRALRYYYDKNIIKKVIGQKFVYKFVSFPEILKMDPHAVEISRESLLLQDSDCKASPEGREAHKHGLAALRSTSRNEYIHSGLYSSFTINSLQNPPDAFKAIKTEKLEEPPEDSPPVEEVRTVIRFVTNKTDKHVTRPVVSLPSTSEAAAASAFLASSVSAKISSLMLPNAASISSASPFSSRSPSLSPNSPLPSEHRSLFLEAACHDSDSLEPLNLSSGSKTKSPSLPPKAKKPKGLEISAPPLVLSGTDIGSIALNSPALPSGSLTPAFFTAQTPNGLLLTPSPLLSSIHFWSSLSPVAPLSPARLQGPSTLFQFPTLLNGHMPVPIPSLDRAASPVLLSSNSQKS
The following applies: protein: recombinant; tags: N-terminal GST; dsDNA, one strand shown. The procedure, abridged: as §1

The next test addresses T7, FEV (Homo sapiens, UniProt Q99581 1-238).
T7 sequence: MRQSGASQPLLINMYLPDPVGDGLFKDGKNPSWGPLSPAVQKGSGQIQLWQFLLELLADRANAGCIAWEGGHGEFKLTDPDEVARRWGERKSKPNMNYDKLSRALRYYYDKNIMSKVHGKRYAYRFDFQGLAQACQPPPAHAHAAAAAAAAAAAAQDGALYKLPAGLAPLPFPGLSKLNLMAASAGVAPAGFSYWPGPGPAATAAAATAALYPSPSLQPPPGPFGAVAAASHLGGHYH
The following applies: protein: recombinant; tags: N-terminal GST; dsDNA, one strand shown. Summed up:
as §1

The target in a further test is ETV5 (Homo sapiens, UniProt P41161 1-510). The following applies: protein: recombinant; tags: N-terminal GST; dsDNA, one strand shown. The procedure, abridged: as §1
Chain of ETV5 (P41161 whole entry): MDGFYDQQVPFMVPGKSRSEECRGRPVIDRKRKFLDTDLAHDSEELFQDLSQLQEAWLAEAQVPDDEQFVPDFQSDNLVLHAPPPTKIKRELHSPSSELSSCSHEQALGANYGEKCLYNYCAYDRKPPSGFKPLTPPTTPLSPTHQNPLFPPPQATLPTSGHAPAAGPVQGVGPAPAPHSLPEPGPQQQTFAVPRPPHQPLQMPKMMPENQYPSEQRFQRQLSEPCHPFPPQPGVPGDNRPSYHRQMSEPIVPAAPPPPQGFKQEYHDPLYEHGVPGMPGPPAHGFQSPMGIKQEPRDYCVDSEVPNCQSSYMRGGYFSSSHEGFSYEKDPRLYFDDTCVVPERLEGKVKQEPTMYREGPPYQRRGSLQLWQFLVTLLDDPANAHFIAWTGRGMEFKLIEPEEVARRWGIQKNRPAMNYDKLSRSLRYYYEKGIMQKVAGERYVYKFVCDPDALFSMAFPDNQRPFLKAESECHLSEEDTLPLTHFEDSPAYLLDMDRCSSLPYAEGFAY
Another test has as its target HSF1 (Homo sapiens, UniProt Q00613 1-529). Particulars: protein: recombinant; tags: N-terminal GST; chain copies: 3; dsDNA, one strand shown. Summed up:
as §1

The next test deals with T8, SPIC (Homo sapiens, UniProt Q8N5J4 1-248).
T8 sequence: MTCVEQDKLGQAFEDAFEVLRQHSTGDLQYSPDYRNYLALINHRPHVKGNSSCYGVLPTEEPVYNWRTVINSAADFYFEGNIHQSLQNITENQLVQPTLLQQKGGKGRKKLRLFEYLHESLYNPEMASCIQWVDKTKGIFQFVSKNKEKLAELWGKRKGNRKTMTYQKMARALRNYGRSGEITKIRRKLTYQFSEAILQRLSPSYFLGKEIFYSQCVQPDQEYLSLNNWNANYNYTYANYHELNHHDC
The following applies: protein: recombinant; tags: N-terminal GST; dsDNA, one strand shown. Summed up: as §1

The next test concerns the target ELF4 (Homo sapiens, UniProt Q99607 1-663). Particulars: protein: recombinant; tags: N-terminal GST; dsDNA, one strand shown. The procedure, abridged:
as §1

Another test addresses T9, ELK4 (Homo sapiens, UniProt P28324-2 1-405).
T9 sequence: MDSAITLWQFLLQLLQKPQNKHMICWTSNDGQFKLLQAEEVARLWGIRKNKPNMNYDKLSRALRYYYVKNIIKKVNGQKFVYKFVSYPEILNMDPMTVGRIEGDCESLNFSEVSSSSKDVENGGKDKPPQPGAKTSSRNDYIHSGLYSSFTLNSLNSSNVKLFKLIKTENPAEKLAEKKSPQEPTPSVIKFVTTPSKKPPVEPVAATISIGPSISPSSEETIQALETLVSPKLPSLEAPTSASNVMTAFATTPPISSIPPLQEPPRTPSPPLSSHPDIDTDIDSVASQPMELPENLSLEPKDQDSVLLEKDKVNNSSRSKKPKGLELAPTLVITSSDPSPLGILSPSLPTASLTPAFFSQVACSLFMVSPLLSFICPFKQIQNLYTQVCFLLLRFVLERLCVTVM
The following applies: protein: recombinant; tags: N-terminal GST; dsDNA, one strand shown. The procedure, abridged:
as §1

In the next test the target is T10, ETV2 (Homo sapiens, UniProt O00321 1-342).
T10 sequence: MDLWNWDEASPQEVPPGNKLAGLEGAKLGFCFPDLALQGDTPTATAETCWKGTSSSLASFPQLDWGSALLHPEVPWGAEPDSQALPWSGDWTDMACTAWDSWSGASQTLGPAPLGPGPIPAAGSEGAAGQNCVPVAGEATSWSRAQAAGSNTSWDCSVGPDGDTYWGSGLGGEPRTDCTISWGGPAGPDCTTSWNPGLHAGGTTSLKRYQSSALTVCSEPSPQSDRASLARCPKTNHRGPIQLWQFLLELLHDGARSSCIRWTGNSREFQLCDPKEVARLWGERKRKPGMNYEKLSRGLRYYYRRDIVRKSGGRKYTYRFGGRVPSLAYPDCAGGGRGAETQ
Particulars: protein: recombinant; tags: N-terminal GST; dsDNA, one strand shown. Summed up: as §1

The target of a further test is T11, ELF3 (Homo sapiens, UniProt P78545 1-371).
T11 sequence: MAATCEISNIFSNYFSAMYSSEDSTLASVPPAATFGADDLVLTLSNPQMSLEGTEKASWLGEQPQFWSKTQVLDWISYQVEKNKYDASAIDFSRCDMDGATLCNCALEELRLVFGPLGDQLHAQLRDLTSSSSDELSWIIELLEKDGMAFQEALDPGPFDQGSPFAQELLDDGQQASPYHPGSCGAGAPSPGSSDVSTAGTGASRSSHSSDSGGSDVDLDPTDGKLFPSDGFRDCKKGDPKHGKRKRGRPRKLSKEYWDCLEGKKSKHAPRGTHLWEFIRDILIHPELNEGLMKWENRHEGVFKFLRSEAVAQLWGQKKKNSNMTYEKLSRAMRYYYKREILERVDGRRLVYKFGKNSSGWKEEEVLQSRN
Particulars: protein: recombinant; tags: N-terminal GST; dsDNA, one strand shown. The procedure, abridged:
as §1

The next test concerns the target CRX (Homo sapiens, UniProt O43186 1-299). Particulars: protein: recombinant; tags: N-terminal GST; dsDNA, one strand shown. Summed up: as §1
The target in a further test is ETV1 (Homo sapiens, UniProt P50549 1-477). Particulars: protein: recombinant; tags: N-terminal GST; dsDNA, one strand shown. Summed up: as §1
Chain of ETV1 (P50549 whole entry): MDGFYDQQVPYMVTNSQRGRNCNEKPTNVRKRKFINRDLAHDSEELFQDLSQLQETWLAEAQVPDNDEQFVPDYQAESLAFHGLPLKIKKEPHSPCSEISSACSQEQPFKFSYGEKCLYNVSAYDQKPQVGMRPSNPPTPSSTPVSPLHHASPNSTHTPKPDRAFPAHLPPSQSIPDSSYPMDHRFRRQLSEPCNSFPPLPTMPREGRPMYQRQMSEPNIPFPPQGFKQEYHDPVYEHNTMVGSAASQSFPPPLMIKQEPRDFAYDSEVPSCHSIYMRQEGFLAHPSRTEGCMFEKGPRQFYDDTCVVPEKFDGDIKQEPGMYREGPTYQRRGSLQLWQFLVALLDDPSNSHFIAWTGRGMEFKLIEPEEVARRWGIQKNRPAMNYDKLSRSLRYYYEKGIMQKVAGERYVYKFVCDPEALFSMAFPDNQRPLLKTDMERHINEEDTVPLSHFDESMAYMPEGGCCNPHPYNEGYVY

Chain of SPIB (Q01892 whole entry): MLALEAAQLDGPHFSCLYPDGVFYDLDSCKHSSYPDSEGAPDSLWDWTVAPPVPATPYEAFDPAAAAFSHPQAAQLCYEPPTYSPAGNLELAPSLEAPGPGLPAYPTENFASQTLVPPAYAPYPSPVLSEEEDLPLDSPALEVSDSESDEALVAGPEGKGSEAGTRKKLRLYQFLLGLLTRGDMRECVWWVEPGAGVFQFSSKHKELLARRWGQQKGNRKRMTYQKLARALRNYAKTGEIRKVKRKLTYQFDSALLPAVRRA
Chain of CRX (O43186 whole entry): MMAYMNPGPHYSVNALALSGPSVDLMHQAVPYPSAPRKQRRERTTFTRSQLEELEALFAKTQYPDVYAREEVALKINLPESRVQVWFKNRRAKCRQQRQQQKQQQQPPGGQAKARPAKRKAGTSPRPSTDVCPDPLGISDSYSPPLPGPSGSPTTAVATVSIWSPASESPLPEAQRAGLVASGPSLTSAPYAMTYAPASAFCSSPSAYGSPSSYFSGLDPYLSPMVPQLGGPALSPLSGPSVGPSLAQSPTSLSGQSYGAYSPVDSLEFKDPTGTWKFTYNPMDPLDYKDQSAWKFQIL
Chain of ELF1 (P32519 whole entry): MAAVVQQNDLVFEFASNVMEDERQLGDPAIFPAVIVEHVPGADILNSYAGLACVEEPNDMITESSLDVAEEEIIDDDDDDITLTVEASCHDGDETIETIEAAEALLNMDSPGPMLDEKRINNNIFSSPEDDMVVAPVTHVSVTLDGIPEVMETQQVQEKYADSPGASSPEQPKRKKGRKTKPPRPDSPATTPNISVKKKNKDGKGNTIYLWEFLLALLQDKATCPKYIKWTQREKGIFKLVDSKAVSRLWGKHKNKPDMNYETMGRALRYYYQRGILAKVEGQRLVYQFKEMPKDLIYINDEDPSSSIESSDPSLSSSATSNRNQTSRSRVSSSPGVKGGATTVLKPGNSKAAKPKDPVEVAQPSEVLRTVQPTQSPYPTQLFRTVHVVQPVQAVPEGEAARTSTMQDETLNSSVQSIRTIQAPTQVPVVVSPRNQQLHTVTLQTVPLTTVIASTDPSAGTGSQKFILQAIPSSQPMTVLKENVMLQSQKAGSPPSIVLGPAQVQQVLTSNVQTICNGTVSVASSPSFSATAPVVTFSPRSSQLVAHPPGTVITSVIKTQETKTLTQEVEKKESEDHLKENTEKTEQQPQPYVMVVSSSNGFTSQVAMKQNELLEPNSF
Chain of ELF4 (Q99607 whole entry): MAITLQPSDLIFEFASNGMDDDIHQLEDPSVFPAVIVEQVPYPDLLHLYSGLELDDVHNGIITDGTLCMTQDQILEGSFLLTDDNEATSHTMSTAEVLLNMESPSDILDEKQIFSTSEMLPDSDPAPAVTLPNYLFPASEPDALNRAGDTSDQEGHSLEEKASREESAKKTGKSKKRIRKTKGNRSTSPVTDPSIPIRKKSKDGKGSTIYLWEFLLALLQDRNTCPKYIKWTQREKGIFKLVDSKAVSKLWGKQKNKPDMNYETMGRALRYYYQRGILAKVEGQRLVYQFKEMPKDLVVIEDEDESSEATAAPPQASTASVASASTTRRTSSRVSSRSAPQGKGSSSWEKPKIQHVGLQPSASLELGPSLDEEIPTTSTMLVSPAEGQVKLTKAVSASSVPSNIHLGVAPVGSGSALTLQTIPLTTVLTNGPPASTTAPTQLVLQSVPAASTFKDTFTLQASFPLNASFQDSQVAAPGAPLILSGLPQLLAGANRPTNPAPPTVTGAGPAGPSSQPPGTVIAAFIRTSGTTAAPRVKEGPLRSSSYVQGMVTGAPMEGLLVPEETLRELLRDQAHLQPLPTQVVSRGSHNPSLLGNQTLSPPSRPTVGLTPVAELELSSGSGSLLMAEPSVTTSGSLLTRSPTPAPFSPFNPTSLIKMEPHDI
Chain of HSF1 (Q00613 whole entry): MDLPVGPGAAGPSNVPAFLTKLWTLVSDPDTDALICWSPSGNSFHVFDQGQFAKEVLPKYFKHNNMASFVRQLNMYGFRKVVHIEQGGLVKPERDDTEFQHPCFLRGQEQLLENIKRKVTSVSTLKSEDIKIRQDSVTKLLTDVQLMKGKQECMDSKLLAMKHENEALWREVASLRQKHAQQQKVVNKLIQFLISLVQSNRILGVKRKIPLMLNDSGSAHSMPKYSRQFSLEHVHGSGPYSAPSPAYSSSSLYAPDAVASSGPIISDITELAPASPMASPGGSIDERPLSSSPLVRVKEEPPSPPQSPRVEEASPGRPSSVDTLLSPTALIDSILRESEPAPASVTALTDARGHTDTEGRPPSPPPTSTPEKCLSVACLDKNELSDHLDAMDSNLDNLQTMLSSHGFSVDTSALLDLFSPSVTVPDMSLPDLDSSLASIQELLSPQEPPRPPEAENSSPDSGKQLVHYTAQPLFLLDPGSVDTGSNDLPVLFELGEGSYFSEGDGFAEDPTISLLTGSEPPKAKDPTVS

CTAAAT: the binding signal with FLI1 is 1.34 fold enrichment (6-mer frequency, TF over GST control); with ELK1, 1.36 fold enrichment (6-mer frequency, TF over GST control); with GABPA, 1.31 fold enrichment (6-mer frequency, TF over GST control); with ERG, 1.34 fold enrichment (6-mer frequency, TF over GST control); with ELF1 it was 1.3 fold enrichment (6-mer frequency, TF over GST control); in the test with EHF it was 1.34 fold enrichment (6-mer frequency, TF over GST control). Besides, the binding signal is 1.37 fold enrichment (6-mer frequency, TF over GST control) with SPI1; 1.38 fold enrichment (6-mer frequency, TF over GST control) with SPIB; 1.37 fold enrichment (6-mer frequency, TF over GST control) with ELK3; 1.3 fold enrichment (6-mer frequency, TF over GST control) with FEV; 1.42 fold enrichment (6-mer frequency, TF over GST control) with ETV5; 1.59 fold enrichment (6-mer frequency, TF over GST control) in the test with HSF1. Further, the binding signal in the test with SPIC is 1.38 fold enrichment (6-mer frequency, TF over GST control); in the test with ELF4, 1.36 fold enrichment (6-mer frequency, TF over GST control); in the test with ELK4 it was 1.42 fold enrichment (6-mer frequency, TF over GST control); with ETV2 it was 1.33 fold enrichment (6-mer frequency, TF over GST control); with ELF3 it was 1.46 fold enrichment (6-mer frequency, TF over GST control); with CRX, 1.9 fold enrichment (6-mer frequency, TF over GST control). Also, the binding signal in the test with ETV1 is 1.42 fold enrichment (6-mer frequency, TF over GST control).
